From PubChem BioAssay (EPA / NIEHS)
Records with an inconclusive call do not appear. Active and inactive are the calls of the source. How the source made its calls, unless noted: active means hit-call score of the fitted dose curve at least 0.9, where 1 is the maximum; inactive means score below 0.9.

Columns and labels:
[1] = target: Paired box protein Pax-6 (Homo sapiens) (UniProt P26367); test: ATG_Pax6_CIS: Attagene CIS-FACTORIAL HepG2 Assay for human Paired Box 6 (PAX6) (AID 2282956); details: HepG2 CIS-FACTORIAL PAX6 reporter transcription, RNA readout; actives raise or lower the signal
Paired box protein Pax-6 (Homo sapiens), sequence (P26367 whole entry, looked up): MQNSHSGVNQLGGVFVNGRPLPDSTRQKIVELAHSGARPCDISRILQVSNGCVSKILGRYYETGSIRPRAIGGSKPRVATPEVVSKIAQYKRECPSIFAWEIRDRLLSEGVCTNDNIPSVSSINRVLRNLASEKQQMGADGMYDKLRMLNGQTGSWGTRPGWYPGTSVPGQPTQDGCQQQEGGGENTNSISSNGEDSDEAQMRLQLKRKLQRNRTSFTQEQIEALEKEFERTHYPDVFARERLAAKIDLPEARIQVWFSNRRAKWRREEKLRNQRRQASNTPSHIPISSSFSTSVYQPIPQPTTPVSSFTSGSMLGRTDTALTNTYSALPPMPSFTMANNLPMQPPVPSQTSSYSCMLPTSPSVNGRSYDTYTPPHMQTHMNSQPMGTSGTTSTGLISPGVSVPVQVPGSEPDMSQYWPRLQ
In short: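 HepG2 cells transiently transfected with multiplexed cis-promoter reporter units (endogenous TF activity) were dosed for 24 h. Reporter mRNA was quantified by RT-PCR, 6-FAM labeling, HpaI digestion and capillary electrophoresis; bidirectional fitting versus DMSO baseline.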

[2] = ATG_PXRE_CIS: Attagene CIS-FACTORIAL HepG2 Assay for human Pregnane X Receptor Element (PXRE) (AID 2282957); details: HepG2 Attagene CIS-FACTORIAL PXRE reporter, mRNA; actives raise or lower the signal
In short: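 Transfect HepG2 with MRTUs (cis promoter elements); dose chemical, incubate 24 h; isolate RNA, RT with oligo(dT), PCR, 6-FAM label, HpaI cut, CE. Gain/loss fit vs DMSO.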

[3] = ATG_RORE_CIS: Attagene CIS-FACTORIAL HepG2 Assay for human RAR-related Orphan Receptor Element (RORE) (AID 2282959); details: HepG2 Attagene cis-factorial RORE reporter, mRNA; actives raise or lower the signal
In short: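 Fluorescence intensity of reporter-specific cDNA fragments, separated by capillary electrophoresis, gives the signal. Source: HepG2 liver cells transiently transfected with cis-element reporters and exposed 24 h; DMSO-normalized bidirectional fit.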

[4] = ATG_Sox_CIS: Attagene CIS-FACTORIAL HepG2 Assay for human SRY-box transcription factor (SOX) (AID 2282960); details: HepG2 Attagene cis-factorial SOX reporter, mRNA; actives raise or lower the signal
In short: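 After 24 h of chemical treatment, transfected HepG2 reporter cells are lysed for total RNA. Transcript levels come from RT-PCR with labelled primer extension and capillary electrophoresis, analysed bidirectionally versus DMSO.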

[5] = target: Transcription factor Sp1 (Homo sapiens) (UniProt P08047); test: ATG_Sp1_CIS: Attagene CIS-FACTORIAL HepG2 Assay for human Specificity Protein 1 (Sp1) (AID 2282961); details: HepG2 Sp1 cis-reporter transcription, actives raise or lower the signal
Transcription factor Sp1 (Homo sapiens), sequence (P08047 whole entry, looked up): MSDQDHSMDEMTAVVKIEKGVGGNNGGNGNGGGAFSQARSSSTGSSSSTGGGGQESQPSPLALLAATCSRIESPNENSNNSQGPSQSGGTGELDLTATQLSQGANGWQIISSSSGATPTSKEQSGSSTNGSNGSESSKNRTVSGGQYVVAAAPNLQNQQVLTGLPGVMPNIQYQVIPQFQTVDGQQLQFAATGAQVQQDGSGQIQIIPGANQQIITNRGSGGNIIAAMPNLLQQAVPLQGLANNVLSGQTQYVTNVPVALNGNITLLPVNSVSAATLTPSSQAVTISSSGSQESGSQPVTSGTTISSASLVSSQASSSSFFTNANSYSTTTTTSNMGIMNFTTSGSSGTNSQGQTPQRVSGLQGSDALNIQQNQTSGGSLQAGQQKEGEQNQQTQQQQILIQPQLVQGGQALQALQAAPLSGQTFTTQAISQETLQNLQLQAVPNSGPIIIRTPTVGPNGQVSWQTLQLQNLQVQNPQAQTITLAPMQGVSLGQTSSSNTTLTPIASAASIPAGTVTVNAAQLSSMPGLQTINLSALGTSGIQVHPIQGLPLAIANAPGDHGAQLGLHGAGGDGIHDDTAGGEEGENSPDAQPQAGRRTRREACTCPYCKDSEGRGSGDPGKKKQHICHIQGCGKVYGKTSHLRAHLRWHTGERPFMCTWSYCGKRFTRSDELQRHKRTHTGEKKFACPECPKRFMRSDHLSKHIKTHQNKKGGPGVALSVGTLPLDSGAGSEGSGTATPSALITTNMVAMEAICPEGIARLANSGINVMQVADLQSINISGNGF
In short: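 Sp1-driven reporter mRNA, read as capillary electrophoresis fluorescence after RT-PCR, in transiently transfected HepG2 cells dosed for 24 h; signal change in either direction relative to DMSO.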

[6] = ATG_SREBP_CIS: Attagene CIS-FACTORIAL HepG2 Assay for human Sterol Regulatory Element Binding (SREBP) (AID 2282962); details: HepG2 Attagene cis-factorial SREBP reporter, mRNA; actives raise or lower the signal
In short: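 HepG2 cells transiently transfected with multiplexed cis-element reporter units report endogenous transcription factor activity. After 24 h of chemical exposure, reporter mRNA was quantified by RT-PCR, 6-FAM labelling, HpaI digestion and capillary electrophoresis; bidirectional fits used DMSO as baseline.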

[7] = target: Signal transducer and activator of transcription 3 (Homo sapiens) (UniProt P40763); test: ATG_STAT3_CIS: Attagene CIS-FACTORIAL HepG2 Assay for human Signal Transducer and Activator of Transcription 3 (STAT3) (AID 2282963); details: HepG2, Attagene cis-factorial STAT3 reporter transcription; actives raise or lower the signal
Signal transducer and activator of transcription 3 (Homo sapiens), sequence (P40763 whole entry, looked up): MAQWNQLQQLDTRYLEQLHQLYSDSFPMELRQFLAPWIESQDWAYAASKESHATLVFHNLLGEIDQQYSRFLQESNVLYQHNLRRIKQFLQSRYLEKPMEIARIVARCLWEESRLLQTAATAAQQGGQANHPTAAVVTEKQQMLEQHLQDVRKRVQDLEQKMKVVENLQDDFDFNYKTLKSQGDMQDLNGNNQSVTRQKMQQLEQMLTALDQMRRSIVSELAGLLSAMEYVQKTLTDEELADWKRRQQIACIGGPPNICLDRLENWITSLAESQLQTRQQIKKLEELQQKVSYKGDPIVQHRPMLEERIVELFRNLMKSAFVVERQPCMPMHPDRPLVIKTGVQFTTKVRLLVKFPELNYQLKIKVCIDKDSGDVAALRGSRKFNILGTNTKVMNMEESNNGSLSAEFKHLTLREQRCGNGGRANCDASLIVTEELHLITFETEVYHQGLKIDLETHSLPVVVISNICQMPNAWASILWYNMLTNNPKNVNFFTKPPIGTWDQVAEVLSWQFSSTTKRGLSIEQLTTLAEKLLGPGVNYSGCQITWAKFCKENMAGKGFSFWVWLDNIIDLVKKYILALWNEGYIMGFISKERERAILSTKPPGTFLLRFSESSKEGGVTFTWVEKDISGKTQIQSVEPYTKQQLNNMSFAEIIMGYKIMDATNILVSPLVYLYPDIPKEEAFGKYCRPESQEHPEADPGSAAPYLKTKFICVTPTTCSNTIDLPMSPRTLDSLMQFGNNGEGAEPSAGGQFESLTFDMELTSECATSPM
In short: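 HepG2 cells transiently transfected with multiple cis-element-driven reporter units report endogenous transcription factor activity. After 24 h compound exposure, reporter mRNA is measured by RT-PCR, 6-FAM labelling, HpaI digestion and capillary electrophoresis. Fitted bidirectionally versus DMSO.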

[8] = ATG_TA_CIS: Attagene CIS-FACTORIAL HepG2 Assay for human TA Basal Promoter (AID 2282964); details: HepG2 Attagene CIS-factorial TA basal promoter reporter; actives raise or lower the signal
In short: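 Cis-factorial format in HepG2: reporters report endogenous factors, not chimeric Gal4 fusions. After 24 h treatment, reporter transcripts were measured by RT-PCR-capillary electrophoresis fluorescence, analysed bidirectionally versus DMSO.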

[9] = ATG_TCF_b_cat_CIS: Attagene CIS-FACTORIAL HepG2 Assay for human T-Cell-Factor with beta-catenin (TCF/b-cat) (AID 2282965); details: HepG2 TCF/beta-catenin cis-reporter transcription, actives raise or lower the signal
In short: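 HepG2 cells transiently transfected with cis-promoter-driven multiplexed reporter units; reporter mRNA measured 24 h after dosing by RT-PCR, FAM labelling, HpaI digestion and capillary electrophoresis. Bidirectional fitting relative to DMSO baseline.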

[10] = ATG_TAL_CIS: Attagene CIS-FACTORIAL HepG2 Assay for human TAL Basal Promoter (AID 2282966); details: HepG2 Attagene cis-factorial TAL promoter reporter; actives raise or lower the signal;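 further: background control endpoint measuring basal TAL promoter reporter mRNA not a specific factor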
In short: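 Fluorescence of labelled reporter cDNA fragments, resolved by capillary electrophoresis, gave the readout. Human HepG2 liver cells carried transiently transfected cis-element reporter units and were treated for 24 hours; activity was fitted bidirectionally against DMSO.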

[11] = ATG_TGFb_CIS: Attagene CIS-FACTORIAL HepG2 Assay for human Transforming Growth Factor (TGF) (AID 2282967); details: HepG2 Attagene CIS TGFb reporter, mRNA transcription; actives raise or lower the signal
In short: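 Multiplexed cis-reporter HepG2 system, 24 h treatment; mRNA induction read by fluorescence after RT-PCR and CE; DMSO negative control, bidirectional curve fitting.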

[12] = ATG_VDRE_CIS: Attagene CIS-FACTORIAL HepG2 Assay for human Vitamin D Receptor Element (VDRE) (AID 2282968); details: HepG2 VDRE cis-reporter transcription, actives raise or lower the signal
In short: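 Transiently transfected HepG2 cells carrying cis-regulated reporter transcription units were exposed for 24 h. Reporter mRNA was measured by RT-PCR with fluorescent labelling and capillary electrophoresis, and fitted in both directions against DMSO.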

[13] = target: Nuclear receptor subfamily 1 group I member 3 (Homo sapiens) (UniProt Q14994); test: ATG_CAR_TRANS: Attagene TRANS-FACTORIAL HepG2 Assay for human Constitutive Androstane Receptor (CAR) (AID 2282969; active means hit-call score of the fitted dose curve at least 0.9, where 1 is the maximum;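 further: activators raise reporter mRNA above DMSO so AC50 marks induction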); details: HepG2 Attagene TRANS-FACTORIAL CAR reporter
Nuclear receptor subfamily 1 group I member 3 (Homo sapiens), sequence (Q14994 whole entry, looked up, the tested form may be a part): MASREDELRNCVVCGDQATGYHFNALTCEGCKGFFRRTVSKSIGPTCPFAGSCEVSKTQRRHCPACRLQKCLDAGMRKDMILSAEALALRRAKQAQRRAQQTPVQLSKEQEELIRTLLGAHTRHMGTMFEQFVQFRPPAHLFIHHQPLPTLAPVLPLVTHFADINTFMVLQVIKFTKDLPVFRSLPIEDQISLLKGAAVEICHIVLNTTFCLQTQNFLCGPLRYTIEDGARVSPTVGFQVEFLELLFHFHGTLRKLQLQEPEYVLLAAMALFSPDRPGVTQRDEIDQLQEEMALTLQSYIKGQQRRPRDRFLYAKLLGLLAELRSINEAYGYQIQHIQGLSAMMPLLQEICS
In short: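 HepG2 cells transiently transfected with GAL4-UAS reporter units; TRANS format reads activity of exogenous chimeric NR-Gal4 protein. After 24 h dosing, reporter mRNA quantified by RT-PCR, 6-FAM labelling and capillary electrophoresis; gain of signal fitted against DMSO.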

[14] = target: Estrogen receptor (Homo sapiens) (UniProt P03372); test: ATG_ERa_TRANS: Attagene TRANS-FACTORIAL HepG2 Assay for human Estrogen Receptor alpha (ERa) (AID 2282970; active means hit-call score of the fitted dose curve at least 0.9, where 1 is the maximum); details: HepG2 Attagene TRANS ERa GAL4 reporter, mRNA
Estrogen receptor (Homo sapiens), sequence (P03372 whole entry, looked up, the tested form may be a part): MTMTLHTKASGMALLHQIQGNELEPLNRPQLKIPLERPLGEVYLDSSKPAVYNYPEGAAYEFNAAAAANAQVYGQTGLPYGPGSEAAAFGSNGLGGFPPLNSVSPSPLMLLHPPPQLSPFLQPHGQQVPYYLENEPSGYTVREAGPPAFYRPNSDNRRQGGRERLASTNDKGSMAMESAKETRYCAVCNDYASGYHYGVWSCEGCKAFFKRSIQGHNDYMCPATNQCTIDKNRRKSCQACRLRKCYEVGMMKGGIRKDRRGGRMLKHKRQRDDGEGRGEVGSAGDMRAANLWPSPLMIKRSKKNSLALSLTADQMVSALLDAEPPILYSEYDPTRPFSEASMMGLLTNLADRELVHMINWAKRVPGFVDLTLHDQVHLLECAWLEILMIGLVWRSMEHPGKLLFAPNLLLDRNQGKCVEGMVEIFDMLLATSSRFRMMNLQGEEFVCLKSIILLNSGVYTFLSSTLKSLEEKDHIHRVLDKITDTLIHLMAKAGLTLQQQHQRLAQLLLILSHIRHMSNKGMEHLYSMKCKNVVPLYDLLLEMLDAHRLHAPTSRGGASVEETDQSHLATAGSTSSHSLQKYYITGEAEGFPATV
In short: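 Human liver HepG2, transient transfection of multiple GAL4-UAS reporter units; TRANS format (exogenous NR-Gal4 chimera). 24 h dosing. Readout: reporter mRNA, RT-PCR, 6-FAM primer extension, HpaI digest, capillary electrophoresis. Positive direction vs DMSO.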

[15] = target: X-box-binding protein 1 (Homo sapiens) (UniProt P17861); test: ATG_Xbp1_CIS: Attagene CIS-FACTORIAL HepG2 Assay for human X-box Binding Protein 1 (XBP1) (AID 2282972); details: HepG2 XBP1 cis-element reporter, Attagene multiplex; actives raise or lower the signal
X-box-binding protein 1 (Homo sapiens), sequence (P17861 whole entry, looked up): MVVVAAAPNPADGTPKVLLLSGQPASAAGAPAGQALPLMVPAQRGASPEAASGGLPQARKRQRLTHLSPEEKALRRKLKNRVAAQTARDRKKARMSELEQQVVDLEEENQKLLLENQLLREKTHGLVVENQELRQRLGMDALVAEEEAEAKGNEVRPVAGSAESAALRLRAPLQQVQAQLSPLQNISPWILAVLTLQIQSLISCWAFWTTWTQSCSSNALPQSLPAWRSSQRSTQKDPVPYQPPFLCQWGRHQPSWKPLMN
In short: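 HepG2 cells transiently transfected with cis-regulated multiple reporter transcription units; endogenous transcription factor activity measured 24 hours after chemical dosing. Reporter mRNA quantified by RT-PCR, 6-FAM primer extension, HpaI digestion and capillary electrophoresis; bidirectional fitting versus DMSO.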

[16] = ATG_GAL4_TRANS: Attagene TRANS-FACTORIAL HepG2 Assay for GAL4 (Internal Marker) (AID 2282976; active means hit-call score of the fitted dose curve at least 0.9, where 1 is the maximum); details: HepG2 Attagene TRANS GAL4 internal marker reporter
In short: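 First, HepG2 cells were transfected with reporter units under GAL4-UAS control. Next, they were treated with chemical for 24 h. Finally, RNA was reverse-transcribed, PCR-amplified, FAM-labelled and resolved by capillary electrophoresis, with induction scored against DMSO.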

[17] = ATG_PPRE_CIS: Attagene CIS-FACTORIAL HepG2 Assay for human Peroxisome Proliferator-activated Response Element (PPRE) (AID 2282958); details: HepG2 PPRE cis-element reporter, Attagene transcription factor profiling; actives raise or lower the signal
In short: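 Multiplexed reporter transcription units under cis-regulatory promoters were transfected into HepG2 cells to capture endogenous factor activity. A 24 h incubation preceded RNA isolation and fluorescent RT-PCR fragment analysis.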

[18] = ATG_M_19_TRANS: Attagene TRANS-FACTORIAL HepG2 Assay for M19 Transcription Factor (Internal Marker) (AID 2282974; active means hit-call score of the fitted dose curve at least 0.9, where 1 is the maximum); details: HepG2 Attagene TRANS-FACTORIAL M19 internal marker reporter
In short: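 Measured here: internal-marker reporter transcript from HepG2 cells transfected with MRTUs, harvested at 24 h. cDNA PCR products were 6-FAM labelled by primer extension, cut with HpaI for 2 h at 37 C, and resolved by CE.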

[19] = target: Estrogen-related receptor gamma (Homo sapiens) (UniProt P62508); test: ATG_ERRg_TRANS: Attagene TRANS-FACTORIAL HepG2 Assay for human Estrogen-Related Receptor gamma (ERRg) (AID 2282977; active means hit-call score of the fitted dose curve at least 0.9, where 1 is the maximum;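 further: hits increase reporter signal over DMSO so potencies reflect activators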); details: HepG2 Attagene TRANS reporter, ERRg transactivation
Estrogen-related receptor gamma (Homo sapiens), sequence (P62508 whole entry, looked up, the tested form may be a part): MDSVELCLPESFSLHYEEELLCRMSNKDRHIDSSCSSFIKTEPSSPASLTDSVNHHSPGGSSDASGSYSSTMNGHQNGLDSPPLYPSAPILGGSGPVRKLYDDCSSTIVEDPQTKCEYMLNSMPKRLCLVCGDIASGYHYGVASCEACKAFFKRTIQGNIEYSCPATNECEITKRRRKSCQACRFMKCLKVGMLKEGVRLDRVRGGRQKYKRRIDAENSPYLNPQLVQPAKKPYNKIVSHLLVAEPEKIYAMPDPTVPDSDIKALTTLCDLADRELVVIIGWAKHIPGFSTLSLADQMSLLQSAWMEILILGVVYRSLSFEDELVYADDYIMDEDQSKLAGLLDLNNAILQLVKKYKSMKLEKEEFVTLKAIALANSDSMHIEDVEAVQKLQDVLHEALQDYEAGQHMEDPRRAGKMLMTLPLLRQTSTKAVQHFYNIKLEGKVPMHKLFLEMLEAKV
In short: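 HepG2 cells transiently transfected with multiplexed GAL4-UAS reporter units driven by chimeric NR-Gal4 proteins; 24 h exposure. Reporter mRNA quantified by RT-PCR, fluorescent labelling, HpaI digestion and capillary electrophoresis; gain of signal vs DMSO.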

[20] = target: Steroid hormone receptor ERR1 (Homo sapiens) (UniProt P11474); test: ATG_ERRa_TRANS: Attagene TRANS-FACTORIAL HepG2 Assay for human Estrogen-Related Receptor alpha (ERRa) (AID 2282971; active means hit-call score of the fitted dose curve at least 0.9, where 1 is the maximum); details: HepG2 Attagene TRANS reporter, ERRa transactivation
Steroid hormone receptor ERR1 (Homo sapiens), sequence (P11474 whole entry, looked up, the tested form may be a part): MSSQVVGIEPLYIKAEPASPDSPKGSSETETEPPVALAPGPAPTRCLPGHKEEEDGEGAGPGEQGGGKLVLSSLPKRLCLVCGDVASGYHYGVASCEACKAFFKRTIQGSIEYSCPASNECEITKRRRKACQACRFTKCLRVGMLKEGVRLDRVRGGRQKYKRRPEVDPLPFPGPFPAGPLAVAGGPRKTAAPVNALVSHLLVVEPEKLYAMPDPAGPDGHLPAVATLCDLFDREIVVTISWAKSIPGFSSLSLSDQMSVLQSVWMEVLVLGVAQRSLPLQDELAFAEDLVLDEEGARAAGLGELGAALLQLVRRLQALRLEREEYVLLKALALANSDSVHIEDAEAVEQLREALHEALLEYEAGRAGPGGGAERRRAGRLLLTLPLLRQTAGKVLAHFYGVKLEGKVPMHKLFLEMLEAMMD
In short: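 Reporter transcript induction was quantified by RT-PCR and capillary electrophoresis of FAM-labelled, HpaI-cut products after 24 h treatment of HepG2 cells carrying transiently transfected GAL4-UAS reporter units and an exogenous ERRa-Gal4 fusion; activity scored as increase over DMSO.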

Measured: AC50

OCCNCc1ccccc1
not listed: [17] | [18] | [19] | [20]
inactive: all other assays above

Oc1ccc(Cl)cc1Cc1cc(Cl)ccc1O
inactive: [2] | [4] | [7] | [8] | [10] | [14]
active: [1] 11.1 µM | [17] 4.48 µM | [9] 18.8 µM | [11] 11.1 µM | [12] 7 µM | [15] 6.64 µM

O=C1CCCCCCCCCCC(=O)OCCO1
not listed: [17] | [19] | [20]
inactive: all other assays above

CCOc1ccc(N)c([N+](=O)[O-])c1
not listed: [14] | [16] | [17] | [18] | [19] | [20]
inactive: all other assays above

CC(C)CCCCCOC(=O)CCS
active: [2] 6.6 µM
not listed: [3] | [11] | [13] | [16] | [19] | [20]
inactive: all other assays above

O=C(O)CC(C(=O)O)C(CC(=O)O)C(=O)O (stereo unspecified)
not listed: [3] | [5] | [13] | [14] | [16] | [19] | [20]
inactive: all other assays above

O=C(c1ccccc1)C1CCC1
not listed: [17] | [18] | [19] | [20]
inactive: all other assays above

CCOC(=O)CC(C(C)=O)C(C)=O
not listed: [13] | [16] | [17] | [19] | [20]
inactive: all other assays above

[Cl][In]([Cl])[Cl]
not listed: [16] | [17] | [18] | [20]
inactive: all other assays above

CCCCC(CC)COCC1CO1 (stereo unspecified)
not listed: [13] | [17] | [18] | [20]
inactive: all other assays above

CC(C)(C)c1n[nH]c(=O)n(N)c1=O
not listed: [3] | [13] | [14] | [20]
inactive: all other assays above

CCCCCc1ccc(Cl)cc1
active: [17] 25.9 µM | [5] 177 µM
not listed: [3] | [7] | [8] | [13] | [18] | [19] | [20]
inactive: all other assays above

CC(C)C(=O)C(C)C
inactive: [2] | [17] | [5] | [10] | [20]
active: [1] 42.4 µM | [4] 19.5 µM | [9] 61.5 µM | [12] 55.2 µM | [15] 34.7 µM

CCOC(=O)NNc1nncc2ccccc12
not listed: [3] | [6] | [13] | [14] | [18] | [19] | [20]
inactive: all other assays above

CCCOCCOCCOCCO
not listed: [3] | [7] | [13] | [14] | [16] | [20]
inactive: all other assays above

CC(=O)OC(C)C
active: [2] 100 µM
not listed: [3] | [11] | [13] | [16] | [18] | [19] | [20]
inactive: all other assays above

O=c1cc(-c2ccccc2)oc2ccccc12
active: [1] 99.5 µM | [2] 4.25 µM | [17] 4.81 µM | [8] 99.5 µM | [9] 25.2 µM | [12] 30.5 µM | [14] 4.97 µM | [15] 82.8 µM
inactive: [4] | [5] | [7] | [10] | [11] | [13] | [18]

CO[Si](OC)(OC)c1ccccc1
not listed: [3] | [6] | [7] | [13] | [16] | [18] | [19]
inactive: all other assays above
